From PubChem BioAssay (NCATS)
Results filed as inconclusive are left out. A call without a number means that no potency is given here. A number with no mark means an inactive call. Active and inactive are the calls of the source. The call rests on the fitted dose curve; in most records, active means well fitted inhibition curve with a large enough effect; inconclusive means small, poorly fitted or top-dose-only effect; inactive means no such curve, though single readings can be large or run the other way.

Assays:
[1] = test system: Zika virus NS2B-NS3 protease (unlinked complex); assay: Primary screen GU Rhodamine qHTS for Zika virus inhibitors: Unlinked NS2B-NS3 protease assay (AID 1347159); further: nearly all actives have a fitted effect of over 60% in size
Outline: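 Percent inhibition came from the 15-min rise in Rhodamine110 fluorescence (1.5 microM substrate, ~15% conversion), normalized to no-inhibitor and no-enzyme wells and Hill-fitted. Unlinked protease, 25 nM, pH 8.0 Tris buffer; compounds up to 114 microM, 15-min preincubation.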

[2] = test system: Zika virus NS2B-NS3 protease (linked construct); assay: Primary screen NINDS Rhodamine qHTS for Zika virus inhibitors (AID 1347160); further: nearly all actives have a fitted effect of over 55% in size
Outline: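 Rhodamine110-peptide cleavage (1.5 µM substrate) by 25 nM linked NS2B-NS3 enzyme at pH 8.0 (Tris, Tween 20), after 15 min RT preincubation with compounds; 15-min fluorescence change normalized to controls and Hill-fitted.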
Potency means the concentration at half of the fitted maximal effect.

Structure (SMILES)	Potency [1]	Potency [2]	activity change, negative = inhibition [1]	activity change, negative = inhibition [2]
O=C(O)CCc1cc2ccoc2cc1O[C@@H]1O[C@H](CO[C@@H]2OC[C@](O)(CO)[C@H]2O)[C@@H](O)[C@H](O)[C@H]1O	inactive	inactive		
CC1CCC2(C(=O)OC3OC(CO)C(O)C(O)C3O)CCC3(C)C(=CCC4C5(C)CC(O)C(O)C(C)(C(=O)O)C5CCC43C)C2C1(C)O (configuration not stated)	inactive	inactive		
O=C1Nc2ccc(O)cc2O[C@H]1O[C@@H]1O[C@H](CO)[C@@H](O)[C@H](O)[C@H]1O	inactive	inactive		
COc1cc(O[C@@H]2O[C@H](CO)[C@@H](O)[C@H](O)[C@H]2O)c(CCC(=O)OC[C@H]2O[C@@H](Oc3cc(OC)c(C4OC(=O)C(C)(O)C4O)cc3CCC(=O)O)[C@H](O)[C@@H](O)[C@@H]2O)cc1C1OC(=O)C(C)(O)C1O (some centres not stated)	inactive	inactive		
CNc1nc(Nc2cnn([C@H]3CCN(C4COC4)C[C@@H]3F)c2Cl)ncc1C(F)(F)F	inactive	inactive		
CC(=O)N1CCN(NC(=O)c2ccc(F)cc2)CC1	inactive	inactive		
C=C1CCC2(OC1)OC1CC3C4CC=C5CC(O)CC(O[C@@H]6OC[C@@H](O)[C@H](O)[C@H]6O)C5(C)C4CCC3(C)C1(O)C2C (some centres not stated)	inactive	inactive		
CC1CCC2C(C(=O)O)=CC3C(O)C(C)(C)CC123 (configuration not stated)	inactive	inactive		
C=C1CC23CC1(O)CCC2C1=CC2OC(=O)C(C)(C2O)C1C3C(=O)O (configuration not stated)	inactive	inactive		
C[C@@H]1C[C@H](O)/C=C/[C@H](O)[C@@H](O)CC(=O)O1	inactive	inactive		
COC1=CC(=O)O[C@@H](/C=C/c2ccccc2)[C@@H]1O	inactive	inactive		
COC1=CC(=O)O[C@@H](CCc2ccccc2)[C@@H]1O	inactive	inactive		
C=C1CCC[C@]2(C)C[C@]3(O)OC(=O)C(C)=C3C[C@@H]12	inactive	inactive		
CC1(C)CC[C@]2(C(=O)O)CC[C@]3(C)C(=CCC4[C@@]5(C)C[C@H](O)[C@H](O[C@@H]6OC[C@H](O)[C@H](O)[C@H]6O)[C@@](C)(CO)C5CC[C@]43C)[C@@H]2C1 (some centres not stated)	inactive	inactive		
CC(C#N)C(C)O[C@@H]1O[C@H](CO)[C@@H](O)[C@H](O)[C@H]1O (some centres not stated)	inactive	inactive		
CC(=O)OCC(=O)O[C@@H]1[C@H]2[C@@H](OC(=O)c3ccccc3)[C@@H](C)C[C@]2(O)[C@H](OC(C)=O)C2(C)[C@H]3CC(C)(C)C(=O)[C@@H]3CC1(OC(C)=O)[C@@H]2OC(C)=O (some centres not stated)	inactive	inactive		
CC[C@H](/C=C/[C@@H](C)[C@H]1CC[C@H]2[C@@H]3CC=C4C[C@@H](O)CC[C@]4(C)[C@H]3CC[C@]12C)C(C)C			1.47% [at 11.5 µM]	7.22% [at 4.91 µM]
NC(=O)c1ccc(OCC2NC(=O)C3CCCN3C2=O)cc1 (configuration not stated)	inactive	inactive		
CC(=O)OC[C@@]12[C@H](O)C[C@]3(C)C(=CCC4[C@@]5(C)CC[C@H](O[C@@H]6O[C@H](C(=O)O)[C@@H](O[C@@H]7O[C@H](CO)[C@@H](O)[C@H](O)[C@H]7O)[C@H](O)[C@H]6O[C@@H]6O[C@H](CO)[C@@H](O)[C@H](O)[C@H]6O)[C@](C)(CO)C5CC[C@]43C)[C@@H]1CC(C)(C)[C@@H](OC(C)=O)[C@@H]2O (some centres not stated)	inactive	inactive		
CCC[C@@H]1C[C@@H](C(=O)N[C@H](C(C)Cl)[C@H]2O[C@H](SC)[C@H](O)[C@@H](O)[C@H]2O)N(C)C1 (some centres not stated)	inactive	inactive		
C=C1C(OC(C)=O)C(=O)C2C(C)(C)C(OC(C)=O)CCC2(C)C1CC(OC(C)=O)/C(C)=C/COC(C)=O (configuration not stated)	inactive	inactive		
NC(=O)c1cccc(-c2cc(O)cc(OC(=O)NC3CCCCC3)c2)c1	inactive	inactive		
C=C[C@](C)(CC/C=C(\C)C(=O)O)O[C@@H]1OC[C@H](O)[C@H](O)[C@H]1O	25.1 µM (active)	12.6 µM (active)		
COc1cc([C@H]2OC[C@@H]3[C@@H](c4ccc(O[C@@H]5O[C@H](CO)[C@@H](O)[C@H](O)[C@H]5O)c(OC)c4)OC[C@]23O)ccc1O	inactive	inactive		
CCOc1cc2ncc(C#N)c(Nc3ccc(OCc4ccccn4)c(Cl)c3)c2cc1NC(=O)/C=C/CN(C)C	inactive	inactive		
CC(CO[C@@H]1O[C@H](COC(=O)/C=C/c2ccc(O)c(O)c2)[C@@H](O)[C@H](O)[C@H]1O)C1(O)COC(=O)C1 (some centres not stated)	inactive	inactive		
